# Rhodamine autofl: rhodamine region autofluorescence | Rhodamine-region fluorescence, 547/598 nm, Tris buffer; active compounds read high | max dye-equivalent concentration, M | 59,000 tested, 0.05% active; in the data active = max dye-equivalent concentration above about 11 nM; inconclusive = between about 1.1 nM and that limit
#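 Intrinsic compound fluorescence, ex 547 / em 598 nm, CCD imager. Tris 100 mM pH 8.0; 15 min RT. Output = rhodamine dye-equivalent concentration at each compound concentration.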
# Fluorescein autfl: fluorescein region autofluorescence | Compound autofluorescence, 480/540 nm, fluorescein-equivalent; active compounds read high | max fluorescein-equivalent concentration, M | 59,000 tested, 0.91% active; in the data active = max fluorescein-equivalent concentration above about 10 nM; inconclusive = between about 1.1 nM and that limit
#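 Spectral profiling of library compounds in the fluorescein window (480 nm excitation, 540 nm emission) after 15 min at room temperature in pH 8.0 Tris (100 mM). Values are dye-equivalent concentrations.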
# A488 fluor: compound fluoresces in the A488 spectral region; compound autofluorescence, A488 spectral region, dye equivalency; Compound Type: qHTS ECL - MLSMR; max dye equivalency, M; 59,000 tested, 0.1% active
#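 Compound autofluorescence was read in 100 mM Tris pH 8.0 after 15 min at room temperature, ex 480 nm/em 540 nm. Intensities were converted to A488 dye-equivalent concentration using an on-plate six-point A488 standard curve.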
# A647 fluor: compound fluoresces in the A647 spectral region; Compound fluorescence, A647 channel (570/671 nm), Tris buffer; max dye-equivalent concentration, M; 59,000 tested, under 10 active; AID 592;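 note: values scaled relative to a standard on each plate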
#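 Compounds pinned into 100 mM Tris pH 8.0, 15 min at room temperature, then read with 570 nm excitation/671 nm emission filters. Fluorescence normalized to an on-plate six-point Alexa 647 standard curve, giving dye-equivalent concentration per compound concentration.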
# Texas Red fluor: Texas Red region autofluorescence | AID 587 | 59,000 tested, 0.06% active | Compound fluorescence, Texas Red channel, 547/618 nm; active compounds read high | max dye-equivalent concentration, M; in the data active = max dye-equivalent concentration above about 10 nM; inconclusive = between about 1.1 nM and that limit
#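 Compound fluorescence was read after 15 min at room temperature in 100 mM Tris, pH 8.0, using 547 nm excitation and 618 nm emission across a concentration series. It was expressed as Texas Red dye-equivalent concentration from an on-plate standard curve.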
# Resorufin fluor: resorufin region autofluorescence. AID 588. 59,000 tested, 0.04% active. Compound fluorescence, resorufin region 547/598 nm, buffer; active compounds read high. max dye-equivalent concentration, M
#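 Compounds in 100 mM Tris buffer, pH 8.0, incubated 15 min at room temperature, then read with 547 nm excitation and 598 nm emission filters. Fluorescence was converted to dye-equivalent concentration using an on-plate six-point resorufin standard curve.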
# Active calls of the source: *; i = inactive; ? = inconclusive. Only some compounds are listed: those with a hit (about 0.9% of all), similar ones and a draw of the others. Unless noted, the rule behind the calls is not given here.
SMILES,Rhodamine autofl,Fluorescein autfl,A488 fluor,A647 fluor,Texas Red fluor,Resorufin fluor
N#CCCn1c(=O)c(-c2cccs2)nc2cnc(Nc3ccccc3)nc21,i,?,i,1e-09,i,i
CN(C)c1ccc(N/C=C/C(=O)c2ccc(F)cc2)cc1,i,2.4e-08M*,i,1e-09,i,i
Cc1ccc(C2C(C#N)=C(N)SC(N)=C2C#N)cc1,i,2.3e-08M*,i,4.6e-08,i,i
CC1(NC[C@@H](O)COc2cccc3[nH]ccc23)CCC(C(C)(C)NC(=O)CBr)CC1 (stereo partly drawn),i,?,i,6.7e-09,i,i
Cc1ccc2nc3sc(C(=O)N4CCOCC4)c(N)c3cc2c1,i,8.1e-08M*,?,1.1e-09,i,i
CCCn1c(=NC(=O)c2ccncc2)c(C#N)cc2c(=O)n3cccc(C)c3nc21,i,1.2e-08M*,i,9.1e-09,i,i
CN1/C(=C\P(=O)(N(C)C)N(C)C)C(C)(C)c2ccccc21,1.2e-08M*,?,i,1e-09,4.7e-08M*,1e-08M*
O=C(c1ccccc1C(=O)N1CCN(c2ccccc2)CC1)N1CCN(c2ccccc2)CC1,i,1.5e-08M*,i,1.3e-08,i,i
O=C(NC1CCCC1)c1cnn2c(C(F)(F)F)cc(-c3ccc4c(c3)OCO4)nc12,i,4.6e-08M*,?,1e-09,i,i
Cc1ccc(C(=O)[C@@H]2[C@@H]3[C@@H](C(=O)[C@@H]4OC[C@H]3O4)[C@@H]3C=Cc4ccccc4N23)cc1,i,i,i,1e-09,i,i
Cc1ccc(C)c(S(=O)(=O)C(C#N)c2nc3ccccc3nc2N2CCCC2)c1 (stereo not drawn),i,1.1e-08M*,i,2.1e-08,i,i
CCOC(=O)C1=C(C(C)=O)C(c2cccnc2)C(C#N)=C(N)O1 (stereo not drawn),i,i,i,3e-08,?,i
c1cnc(N2CCN(c3nc4ccccc4n4cnnc34)CC2)nc1,i,i,i,6.2e-09,i,i
CCN(CC)c1ccc2cc(-c3nnc(-c4ccncc4)o3)c(=O)oc2c1,i,1e-06M*,4.8e-08M*,1.2e-08,i,i
CC1CCN(c2nc3ccccc3nc2C(C#N)C(=O)NC2CCCCC2)CC1 (stereo not drawn),i,1.4e-08M*,i,1.9e-09,i,i
Cc1nc(NCc2ccco2)c2c3c(sc2n1)CCC3,i,i,i,1.4e-08,i,i
CO[C@@H]1/C=C\O[C@]2(C)Oc3c(C)c(O)c4c(O)c(cc(O)c4c3C2=O)NC(=O)/C(C)=C\C=C/[C@H](C)[C@@H](O)[C@H](C)[C@H](O)[C@H](C)[C@H](OC(C)=O)[C@@H]1C,i,i,i,1e-09,i,i
O=C(/C=C\c1ccc(O)c(O)c1)OCCc1ccccc1,i,?,i,4.1e-08,i,i
Cc1cc(OCC(=O)NCCN2CCOCC2)ccc1Br,i,2.3e-08M*,i,2.6e-08,i,i
Cc1nc2ccc(Cl)cc2nc(C)/c1=N\O,i,1.1e-07M*,?,1.1e-08,?,i
c1ccc(-c2nnc(Cn3c4ccccc4c4nc5ccccc5nc43)o2)cc1,i,?,i,4.7e-08,i,i
N#CC1=C(N)SC(N)=C(C#N)C1c1c(Cl)cccc1Cl,i,i,i,8e-09,i,i
COC(=O)c1ccc(C2/C(=C(/O)c3ccc(OC(C)C)cc3)C(=O)C(=O)N2c2cc(C)on2)cc1 (stereo not drawn),i,i,i,8e-09,?,i
C[C@@]12CCC(=O)C=C1CC[C@H]1[C@H]3CC[C@](O)(C(=O)CO)[C@]3(C)CC[C@@H]12,i,?,i,5.5e-08,i,i
CCCn1c(=N)c(C(=O)NCc2ccc3c(c2)OCO3)cc2c(=O)n3cccc(C)c3nc21,i,1.4e-08M*,i,2.6e-09,i,i
